Reference: paper PMC4336329 (PLoS ONE, 2015)
In all, about 310,000 compounds went through this assay and about 14,000 (4.5%) showed an effect of 50% or more. The effect is printed as a negative number. The full list was thinned out, with strong results kept by preference.

target: human ether-à-go-go-related gene (hERG) potassium channel (human, UniProt Q12809); assay: primary screen, population patch clamp on CHO cells stably expressing hERG; higher = less effect of the substance
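Note: peak tail current of the secondary pulse compared with the same well before compound.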

Chain of human ether-à-go-go-related gene (hERG) potassium channel (Q12809 whole entry, looked up): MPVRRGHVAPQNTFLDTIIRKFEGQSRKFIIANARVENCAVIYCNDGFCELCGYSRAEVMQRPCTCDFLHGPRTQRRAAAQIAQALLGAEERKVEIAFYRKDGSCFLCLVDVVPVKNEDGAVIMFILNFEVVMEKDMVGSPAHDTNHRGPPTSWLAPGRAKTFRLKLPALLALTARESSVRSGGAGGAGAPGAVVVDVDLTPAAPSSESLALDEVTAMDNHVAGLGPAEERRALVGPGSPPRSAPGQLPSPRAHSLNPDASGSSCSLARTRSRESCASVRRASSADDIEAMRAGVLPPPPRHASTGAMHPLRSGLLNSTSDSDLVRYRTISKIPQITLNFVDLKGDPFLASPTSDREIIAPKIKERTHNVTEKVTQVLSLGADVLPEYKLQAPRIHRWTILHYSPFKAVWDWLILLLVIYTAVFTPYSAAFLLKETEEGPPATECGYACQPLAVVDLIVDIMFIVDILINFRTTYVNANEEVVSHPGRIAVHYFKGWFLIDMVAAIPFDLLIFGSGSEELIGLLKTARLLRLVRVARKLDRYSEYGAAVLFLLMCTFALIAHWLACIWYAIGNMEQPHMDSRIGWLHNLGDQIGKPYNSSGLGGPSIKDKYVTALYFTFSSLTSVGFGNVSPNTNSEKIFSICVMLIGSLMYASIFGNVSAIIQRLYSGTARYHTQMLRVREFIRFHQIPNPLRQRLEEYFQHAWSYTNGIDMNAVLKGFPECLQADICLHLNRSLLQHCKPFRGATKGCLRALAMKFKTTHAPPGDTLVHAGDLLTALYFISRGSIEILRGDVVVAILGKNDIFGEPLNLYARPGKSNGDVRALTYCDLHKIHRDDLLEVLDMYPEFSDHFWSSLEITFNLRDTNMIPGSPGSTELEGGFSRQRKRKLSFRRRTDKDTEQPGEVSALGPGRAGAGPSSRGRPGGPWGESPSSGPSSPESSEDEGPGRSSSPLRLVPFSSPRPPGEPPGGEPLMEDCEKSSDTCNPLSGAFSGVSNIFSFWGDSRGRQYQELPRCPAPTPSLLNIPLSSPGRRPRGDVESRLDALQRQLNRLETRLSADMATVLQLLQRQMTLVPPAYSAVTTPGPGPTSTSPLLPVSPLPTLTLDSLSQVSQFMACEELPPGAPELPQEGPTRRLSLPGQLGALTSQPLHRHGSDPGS

Point of comparison: `CCc1ccc(/C=c2\s/c(=C\C(=O)C(C)(C)C)[nH]c2=O)cc1`, “hERG current change (%, negative = inhibition) at 10uM” value 15.2%. Against it:
- C=CCN=C1CC(C)(C)CC(=O)/C1=C(\O)c1ccccc1 — lower, -6.18%
- CCCC(=O)Nc1sc(C)c(C)c1C#N — lower, 2.9%
- Cc1cc(N(C)C)nc(Nc2ccccc2)n1 — lower, -56.8%
- Cc1cc(C)nc(Sc2nc(Nc3ccccc3)nc(Sc3nc(C)cc(C)n3)n2)n1 — lower, -4.94%
- CN(C)c1nc(Nc2ccccc2)nc(N(C)C)n1 — lower, 8.3%
- COc1ccccc1CCNC(=O)NC1CCCCC1 — lower, -12.1%
- Cc1nc(C(C)NC(=O)CCc2nnc(-c3ccsc3)o2)cs1 (stereo not shown) — higher, 15.8%
- CC(=Nc1ccc2c(c1)nc(CO)n2C)C1=C(O)CC(C)(C)CC1=O — lower, 2.09%
- Cc1ccccc1NS(=O)(=O)c1ccc(OCCNS(C)(=O)=O)cc1 — lower, -4.01%
- CN(C)S(=O)(=O)c1cccc(NC(=O)CSc2nc3c(cc2C#N)C(=O)CC(C)(C)C3)c1 — lower, -34.7%
- CN1CCc2nc(SCC(=O)Nc3ccc(Cl)cc3)c(C#N)cc2C1 — lower, -38.4%
- CCN(CC)S(=O)(=O)c1cc(NC(=O)CSc2nc3c(cc2C#N)C(=O)CC(C)(C)C3)ccc1C — lower, 4.51%
- N#Cc1cc2c(nc1SCC(=O)Nc1cc(Cl)ccc1Cl)C1CCN2CC1 — lower, -51.7%
- N#Cc1cc2c(nc1SCC(=O)Nc1ccc(Cl)cc1)C1CCN2CC1 — lower, -7.69%
- CN(C)S(=O)(=O)c1ccc(Cl)c(NC(=O)CSc2nc3c(cc2C#N)C(=O)CC(C)(C)C3)c1 — lower, -65.3%
- CCCCOC(=O)c1ccc(NC(=S)N2CCN(c3ncc4c(=O)c(C(=O)O)cn(CC)c4n3)CC2)cc1 — lower, 11.2%
- C[C@H](NC(=O)c1[nH]cnc1C(=O)Nc1ccc(CNC(=O)OC(C)(C)C)cc1)C(=O)OC(C)(C)C — higher, 17.2%
- COC(=O)c1ccc(C2c3c(oc4ccc(F)cc4c3=O)C(=O)N2CCO)cc1 (stereo not shown) — lower, 3.74%
- Cc1ccc(/C=N/N2CCN(Cc3ccccc3)CC2)s1 — lower, -15.7%
- O=C(CCC(=O)N/N=C/c1ccc(Br)s1)NCc1ccccc1 — lower, 5.19%
- Cc1ccc(/C=N/NC(=O)CN2CCN(Cc3ccccc3)CC2)s1 — lower, -55.8%
- Cc1ccsc1/C=N/NC(=O)CN1CCN(Cc2ccccc2)CC1 — lower, -8.1%
- O=C(CN1CCN(Cc2ccccc2)CC1)N/N=C/c1ccc(Br)s1 — lower, -60%
- O=C(N/N=C/c1ccc(Br)s1)Nc1ccccc1 — lower, 4.13%
- COc1cc(CC(=O)OCC(=O)Nc2ncc(Cl)cc2Cl)cc(OC)c1OC — lower, 7.58%
- COc1ccccc1NS(=O)(=O)c1ccc(O)c(C(=O)OCC(=O)c2ccc(Cl)cc2Cl)c1 — higher, 23.4%
- Br.CC(C)CCC1CC(CSC(=N)N)OC1=O (stereo not shown) — lower, -14%
- Oc1ccccc1-[n+]1c(-c2ccccc2)cc(-c2ccccc2)c(O)c1-c1ccccc1.[O-][Cl+3]([O-])([O-])[O-] — lower, 15.1%
- O=C([O-])c1ccccc1-[n+]1c(-c2ccccc2)cc(-c2ccccc2)cc1-c1ccccc1 — lower, -3.82%
- Nc1ccccc1-[n+]1c(-c2ccccc2)cc(-c2ccccc2)cc1-c1ccccc1.[O-][Cl+3]([O-])([O-])[O-] — lower, -50.9%
- [O-]c1ccccc1-[n+]1c(-c2ccccc2)cc(-c2ccccc2)cc1-c1ccccc1 — lower, -71.1%
- O=C([O-])c1ccc(-[n+]2c(-c3ccccc3)cc(-c3ccccc3)cc2-c2ccccc2)cc1 — lower, -0.807%
- Oc1ccccc1-[n+]1c(-c2ccccc2)cc(-c2ccccc2)cc1-c1ccccc1.[O-][Cl+3]([O-])([O-])[O-] — lower, -71.2%
- Cc1ccc(-c2cc(-c3ccccc3)cc(-c3ccccc3)[n+]2-c2ccccc2C(=O)O)cc1.[O-][Cl+3]([O-])([O-])[O-] — lower, -21.5%
- Cc1ccccc1-[n+]1c(-c2ccccc2)cc(-c2ccccc2)cc1-c1ccccc1.[O-][Cl+3]([O-])([O-])[O-] — lower, -76.3%
- COc1ccc(NC(=O)C2CCCN(S(=O)(=O)c3ccc4c(c3)CC(C)N4C(C)=O)C2)cc1 (stereo not shown) — higher, 24.3%
- Cc1ccc(NC(=O)C2CCCC2)cc1Cl — lower, -2.92%
- O=C(COC(=O)CNS(=O)(=O)c1ccccc1)NC12CC3CC(CC(C3)C1)C2 — lower, -18%
- C=CCNC(=S)N/N=C(\C)c1cccnc1 — lower, 0.787%
- O=C(NC1CCCC1)C(c1cc2c(cc1[N+](=O)[O-])OCO2)N1CCCC1 (stereo not shown) — higher, 20.6%
- COc1cc(C(=O)Nc2cccnc2)cc(OC)c1OC — higher, 16.3%
- O=CN1CCN(C(=O)CN2C(=O)c3ccccc3C2=O)CC1 — lower, 10.5%
- CCN(CCn1cccn1)Cc1ccccc1OCC(O)CN1CCc2ccccc2C1 (stereo not shown) — lower, -51.5%
- COc1ccc(OCC(O)CN2CCc3ccccc3C2)cc1.Cl (stereo not shown) — lower, -33.1%
- Cn1cc(CNCc2ccccc2OCC(O)CN2CCc3ccccc3C2)cn1 (stereo not shown) — lower, -0.11%
- OC(COc1ccccc1CNCc1cccnc1)CN1CCc2ccccc2C1 (stereo not shown) — lower, -34.2%
- CCC(=O)c1ccc(OCC(O)CN2CCc3ccccc3C2)cc1.Cl (stereo not shown) — lower, -63.7%
- Cc1cc(=O)oc2cc(OCC(O)CN3CCc4ccccc4C3)ccc12 (stereo not shown) — lower, -31.7%
- CCOc1ccc(OCC(O)CN2CCc3ccccc3C2)cc1.Cl (stereo not shown) — lower, -66.3%
- CC(=O)c1ccc(OCC(O)CN2CCc3ccccc3C2)cc1.Cl (stereo not shown) — lower, -41.9%
- Cc1cc(OCC(O)CN2CCc3ccccc3C2)ccc1Cl.Cl (stereo not shown) — lower, -53.4%
- O=S(=O)(c1ccc(OCC(O)CN2CCc3ccccc3C2)cc1)N1CCOCC1 (stereo not shown) — lower, -4.43%
- Cl.OC(COc1ccc2c(c1)OCO2)CN1CCc2ccccc2C1 (stereo not shown) — lower, -28.5%
- N#CC1=C(N)NC(SCC(=O)Nc2ccc(Br)cc2)=C(C#N)C12CCCCC2 — lower, 13.4%
- O=C(Nc1cc(Cl)ccc1O)C1CC(c2ccccc2Cl)=NO1 (stereo not shown) — higher, 20.3%
- O=C(N/N=C/c1cn(-c2cccs2)nc1-c1ccccc1)c1ccc(O)cc1 — lower, 13.8%
- COc1c(C)cccc1C(=O)Nc1ccc(N2CCN(S(C)(=O)=O)CC2)cc1 — lower, 5.12%
- CCCC(=O)Nc1nnc(CC(=O)N2CCCC2)s1 — lower, 7.72%
- O=C(CCCc1nc(-c2ccccc2Cl)no1)NCc1cccnc1 — lower, -2.1%
- Cn1nnnc1NCc1ccccc1F — lower, 4.52%
- CCCCC1OC23CCCCC2C(C#N)(C(=N)O3)C1(C#N)C#N (stereo not shown) — lower, 4.17%
- CCN(CC)S(=O)(=O)c1ccc2c(c1)nc(SCC(=O)NCC1CCCO1)n2CC (stereo not shown) — lower, 3.12%
- c1ccc(CSc2nnc(-c3cccs3)n2Cc2ccco2)cc1 — lower, -46.8%
- Cl.OC1(CN2CCOCC2)C2CC3CC(C2)CC1C3 (stereo not shown) — lower, 11%
- O=C(COC(=O)c1cc(-c2ccccc2)nc2ccccc12)Nc1ccc2c(c1)OCO2 — lower, 10.7%
- O=C(NCCCc1ccccc1)c1ccccc1O — lower, -0.415%
- CCCCSc1nnc(CCC)n1N — lower, -2.49%
- Cc1ccc(C)c(NC(=S)N(Cc2cccc(Br)c2)CC2CCC(C(=O)O)CC2)c1 (stereo not shown) — lower, 2.11%
- COC(=O)c1ccccc1NC(=O)NC1CCCCC1 — lower, 5.86%
- CCCc1ccc(OCC(O)CN2CCCC2)cc1.Cl (stereo not shown) — lower, -27.8%
- CCCc1ccc(OCC(O)CN2CCN(CCO)CC2)cc1.Cl (stereo not shown) — lower, -13.7%
- OC(COc1ccc(CNCc2cccnc2)cc1)CN1CCc2ccccc2C1 (stereo not shown) — lower, -13.5%
- CC(C)(C)c1ccc(OCC(O)CN2CCc3ccccc3C2)cc1.Cl (stereo not shown) — lower, -50.3%
- COc1cccc(OCC(O)CN2CCc3ccccc3C2)c1.Cl (stereo not shown) — lower, -71.1%
- CCCc1ccc(OCC(O)CN2CCc3ccccc3C2)cc1.Cl (stereo not shown) — lower, -71.5%
- COc1cccc(OCC(O)CN2CCOCC2)c1.Cl (stereo not shown) — higher, 18.7%
- COc1cccc(C2c3c(oc4ccc(F)cc4c3=O)C(=O)N2CCN2CCOCC2)c1OC (stereo not shown) — lower, 4.45%
- CCCCn1c(SCC(=O)Nc2cc(NC(=O)c3ccco3)ccc2C)nc2ccccc2c1=O — lower, -8.62%
- Cc1ccc(/C=N/N2CCN(C3c4ccccc4-c4ccccc43)CC2)s1 — lower, 0.486%
- CN(/N=C/c1cccc(Br)c1)C1=NS(=O)(=O)c2ccccc21 — lower, -11.8%
- COc1ccc(N2CCN(c3nc4c(c(=O)n(C)c(=O)n4C)n3CCCc3ccccc3)CC2)cc1 — lower, 13.4%
- O=C(c1noc2c1CCCC2)N1CCCC(N2CCN(c3ccccc3F)CC2)C1 (stereo not shown) — lower, -28%
- Cc1cc(C(=O)N2CCCC(N3CCN(c4ccccc4C)CC3)C2)n(C)n1 (stereo not shown) — lower, -88.8%
- Cc1ccccc1N1CCN(C2CCCN(C(=O)c3cc(C(C)C)[nH]n3)C2)CC1 (stereo not shown) — lower, -61.2%
- Cc1ccccc1N1CCN(C2CCCN(C(=O)c3noc4c3CCCC4)C2)CC1 (stereo not shown) — lower, -63.5%
- Cc1ccccc1N1CCN(C2CCCN(C(=O)c3cn4c(C)cccc4n3)C2)CC1 (stereo not shown) — lower, -58.1%
- Cc1ccccc1N1CCN(C2CCCN(C(=O)c3csc(C(C)C)n3)C2)CC1 (stereo not shown) — lower, -43%
- Cc1ccccc1N1CCN(C2CCCN(C(=O)c3ccccn3)C2)CC1 (stereo not shown) — lower, -9.78%
- Cc1cc(C(=O)N2CCCC(N3CCN(c4ccccc4C)CC3)C2)nc(C)n1 (stereo not shown) — lower, 4.27%
- Cc1nc(C(=O)N2CCCC(N3CCN(c4ccccc4C)CC3)C2)cs1 (stereo not shown) — lower, -39.5%
- CCc1[nH]nc(C(=O)N2CCCC(N3CCN(c4ccccc4C)CC3)C2)c1C (stereo not shown) — lower, -23.8%
- Cc1ccccc1N1CCN(C2CCCN(C(=O)c3cc(CC(C)C)nn3C)C2)CC1 (stereo not shown) — lower, -31.7%
- CCCc1cc(C(=O)N2CCCC(N3CCN(c4ccccc4C)CC3)C2)n(C)n1 (stereo not shown) — lower, -35.8%
